Rows were chosen to be rich in hits. Some 7.4% of all compounds tested hit in one or more screens of this group.
ELG1 genotoxic – inducers of genotoxicity in HEK293T ELG1-luciferase cells. HEK293T ELG1-luciferase reporter, luminescence, 16 h. Potency, µM (series often up to 46 µM), without a hit: at the top dose activity change, positive = activation, hits mostly activators. 1.3% of 330,000 active; also: % of control where 0% means no effect; nearly all actives have a fitted effect of over 60% in size
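HEK293T cells expressing luciferase-tagged ELG1 were exposed to compound or DMSO vehicle for 16 hr at 37 °C and 5% CO2. Luciferase activity was then measured with ONE-Glo after 30 min at room temperature.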
NPC1 promoter act – NPC1 promoter activation | Huh7 NPC1 promoter luciferase reporter, 24 h | 2.4% of 320,000 active | Potency, µM (doses to about 9.22 µM), inactives show at the top dose activation, usual class: activators; also: % of control where 0% means no effect; nearly all actives have a fitted effect of over 60% in size
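Luciferase expression driven by the NPC1 promoter was measured in stably transfected Huh7 cells after a 24 h compound incubation, using a luciferase reagent and a luminescence read.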
FLuc modulator – firefly luciferase modulation, counter-screen for miR-21 project; purified FLuc, Km substrates, luminescence inhibition; 6.9% of 360,000 active; P08659; Potency, µM (highest dose often 57.5 µM), for inactives: at the highest dose activity change, negative = inhibition, hits mostly inhibitors;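 also: plate controls were vehicle for no effect and reference inhibitor for full effect; nearly all actives have a fitted effect of over 55% in size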
Target sequence (P08659 whole entry, looked up): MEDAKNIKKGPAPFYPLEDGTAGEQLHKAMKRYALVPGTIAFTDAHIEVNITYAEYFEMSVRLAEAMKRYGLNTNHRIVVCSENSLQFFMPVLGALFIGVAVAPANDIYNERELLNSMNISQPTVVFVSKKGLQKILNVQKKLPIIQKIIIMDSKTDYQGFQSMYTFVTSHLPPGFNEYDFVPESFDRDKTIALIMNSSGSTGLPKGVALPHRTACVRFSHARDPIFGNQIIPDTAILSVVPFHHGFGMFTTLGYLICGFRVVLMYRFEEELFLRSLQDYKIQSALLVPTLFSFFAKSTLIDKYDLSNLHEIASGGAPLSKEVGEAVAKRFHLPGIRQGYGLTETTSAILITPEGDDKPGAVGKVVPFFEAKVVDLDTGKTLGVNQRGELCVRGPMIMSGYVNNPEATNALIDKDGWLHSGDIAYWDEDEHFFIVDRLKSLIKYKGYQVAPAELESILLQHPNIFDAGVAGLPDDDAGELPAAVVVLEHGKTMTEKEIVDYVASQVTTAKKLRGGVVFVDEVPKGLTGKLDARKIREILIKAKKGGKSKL
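Purified P. pyralis luciferase, 10 nM final, with Km-level 10 uM D-luciferin and 10 uM ATP in 50 mM Tris acetate pH 7.5, 10 mM Mg acetate, 0.01% Tween-20, 0.05% BSA; 6-point qHTS titration about 60 µM downward; luminescence read.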
Rab9 prom act – Rab9 promoter activation; Huh7 Rab9 promoter-luciferase reporter, luminescence, 24 h; Potency, µM (highest dose often 9.22 µM), for the others: at the top dose activation, negative = inhibition, hits mostly activators; 2.8% of 320,000 active; also: % of control where 0% means no effect; nearly all actives have a fitted effect of over 60% in size
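Measured in stably transfected Huh7 cells bearing a Rab9 promoter–luciferase construct: 24 h compound treatment at 37 °C, followed by luminescence detection.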
Luc counter – blocks Kinase-Glo luciferase, a counter-screen artifact; Q27757; Kinase-Glo luciferase, ATP luminescence, 8 min; Potency, µM (doses to about 38.3 µM), without a hit: at the top dose activity change, negative = inhibition, usual class: inhibitors; 0.28% of 200,000 active; AID 1379; also: % is scaled to controls: 0 for no effect and ±100 for the full control effect; nearly all actives have a fitted effect of over 60% in size
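Recombinant Kinase-Glo luciferase, 10 uM ATP (linear range), luciferin; imidazole pH 7.2 / KCl / MgCl2 / Tween / BSA buffer; 8 min RT; luminescence.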
SMN2 splice up – enhancers of SMN2 splice variant expression; HEK293 SMN2-luciferase splicing reporter, luminescence, 30-36 h; Potency, µM (top dose mostly 46.1 µM), inactives show at the top dose activity change, positive = activation, hits mostly activators; 2.8% of 210,000 active; also: % of control where 0% means no effect; nearly all actives have a fitted effect of over 55% in size
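HEK293 cells carry an SMN2 […]–luciferase reporter in which exon 7 inclusion puts luciferase in frame. Cells were plated 10-12 h before compound addition, then incubated 30-36 h at 37C. ONE-Glo luminescence was read; sodium butyrate at 4.5 mM final served as control.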
Active calls of the source: *; u = inconclusive; x = no result given; [ ] = dose if it differs, or a comment. Calls follow the shape of the dose curve; as a rule, active = well fitted curve in the direction sought with a large enough effect; inconclusive = small, poorly fitted or top-dose-only effect, or another doubt; inactive = no such curve, though single readings can be large; an effect the other way counts as inactive or inconclusive. Potency is read from the fitted curve at half-maximal effect.

SMILES	ELG1 genotoxic	NPC1 promoter act	FLuc modulator	Rab9 prom act	Luc counter	SMN2 splice up
CC(C)CCNC(=O)c1cc(-c2cccs2)nc2ccccc12	-14%	5%	-2%	1%	x	x
COC(=O)c1c(NC(=O)c2ccccc2C(=O)O)sc2c1CCC2	0%	-1%	-4%	7%	x	x
Cc1nc(N)sc1-c1csc(N(C)c2ccc(O)cc2)n1	u	u	4.8µM*	u	6%	u
O=C(NC1CCCC1)c1c[nH]c2ccc(S(=O)(=O)Nc3cccc(C(F)(F)F)c3)cc2c1=O	x	x	u	x	x	-60%
COc1cc(NC(=O)NC2Cc3ccccc3C2)cc(OC)c1	8%	5%	17µM*	15%	x	x
O=C1NC(=S)S/C1=C\c1coc2ccc(O)cc2c1=O	10%	14%	19µM*	9%	x	x
COc1ccc(-c2cc(C(=O)Nc3cc(Cl)ccc3O)no2)cc1	16µM*	3.5µM*	u	u	x	x
Cc1ccc(OCc2cc(C(=O)NC(C)Cc3cccnc3)no2)cc1C (stereo not drawn)	15%	u	13µM*	u	x	x
Cc1ccc(OCC(=O)Nc2ccccc2[N+](=O)[O-])c(Br)c1	u	3.2µM*	2.4µM*	2.8µM*	-2%	18µM*
O=C(CSc1nnc(NC(=O)c2ccc(F)cc2)s1)NCc1ccco1	u	1.6µM*	1.9µM*	3.5µM*	x	x
O=C1NC(=O)/C(=C\c2ccc(OCc3cccc(C(=O)O)c3)c(Cl)c2)N1	-3%	u	0.6µM*	2.2µM*	0%	11µM*
CCOc1ccc(NC(=O)COc2ccc3c(c2)OCO3)cc1	15%	0%	-18%	-3%	x	x
COc1ccc2c(=O)cc(-c3ccccc3F)oc2c1	u	u	21µM*	u	x	x
CCCOC(=O)CSc1nnc2ccc3ccccc3n12	x	x	9.5µM*	x	x	x
COc1cc(/C=C2\NC(=S)NC2=O)ccc1OCc1cccc(C(=O)O)c1	21µM*	19%	0.38µM*	17%	x	x
N/C(=N\OC(=O)CCCc1ccccc1)c1cccc([N+](=O)[O-])c1	0%	-1%	u	0%	4%	13%
COc1cc(OC)c(NC(=O)CCCn2nc(C)c3sc4ccccc4c3c2=O)cc1Cl	x	x	13µM*	x	x	x
O=C(Oc1ccc2c3c(c(=O)oc2c1)CCC3)c1ccco1	8%	1%	13µM*	0%	-7%	13%
CC1(C)Cc2c(sc(NC(=O)C(=O)N3CCCCC3)c2C(=O)O)CO1	-1%	4%	-3%	-2%	x	x
O=C(O)c1ccc(CNC(=O)c2ccc3c(c2)OCCO3)cc1	9%	1%	u	1%	x	x
COCC(C)n1c(C)cc(C(=O)CSc2nnnn2C2CCCC2)c1C (stereo not drawn)	u	u	4.3µM*	u	x	x
Cc1ccc(-c2nc(-c3cc4cccc(OCc5cccc(F)c5)c4oc3=O)no2)cc1	x	x	-7%	x	x	-10%
CCN(CC)c1ccc(NC(=O)C2=CC=CN3CCS(=O)(=O)N=C23)cc1	12%	17%	3µM*	u	x	x
O=C(CSc1nc2sc3c(c2c(=O)n1-c1ccccc1)CCCC3)N/N=C/c1ccc(C(=O)O)cc1	2%	-8%	-7%	-1%	x	x
CCSc1oc(-c2cccs2)nc1S(=O)(=O)c1ccc(Br)cc1	x	x	-3%	x	x	8%
SMILES	ELG1 genotoxic	NPC1 promoter act	FLuc modulator	Rab9 prom act	Luc counter	SMN2 splice up
COc1ccccc1-c1nc2ccccc2nc1-c1ccccc1OC	-1%	-2%	1%	-11%	1%	1%
CCCOc1ccc(-c2nc(=S)[nH][nH]2)cc1	u	28%	u	u	7%	13µM*
CCCCN(C(=O)/C=C/c1ccc(OC)cc1)C1CCS(=O)(=O)C1 (stereo not drawn)	-8%	0%	-4%	-1%	x	x
S=C(NCCSCc1c(Cl)cccc1Cl)Nc1ccccc1	-10%	-1%	-12%	-1%	-8%	14%
O=C(NCCc1ccc(F)cc1)Nc1ccc2c(c1)OCO2	14%	u	u	2.8µM*	2%	x
NC(=O)NCCC1=CCCCC1	-1%	-5%	7%	0%	8%	4%
CCCc1ccc(OCc2ccc(C(=O)OC)o2)c(OC)c1	10µM*	1.4µM*	15µM*	1.8µM*	-3%	u
O=C(N/N=C\C=C\c1ccc(Br)cc1)c1ccc2c(c1)OCO2	5%	1%	3%	-3%	x	x
CCC(=O)n1nc(-c2ccco2)nc1SCc1ccccc1	u	15%	15µM*	9%	-1%	u
Cc1ccc(-c2nc(NC(=O)CSc3ncn[nH]3)ns2)cc1	6%	3%	17µM*	16%	x	x
CCOC(=O)c1sc(NC(=O)c2cc(-c3ccc(C)cc3)nc3ccccc23)c(C#N)c1C	-6%	-3%	12µM*	-14%	-2%	-78%
COCCn1c(C)cc(C(=O)COC(=O)c2ccc3c(c2)NC(=O)CS3)c1C	1%	0%	13µM*	1%	1%	7%
Cc1nc(-c2cc(-c3nc(-c4ccc(C(F)(F)F)cc4)no3)no2)cs1	-2%	-3%	3%	0%	x	x
COc1ccccc1C(=O)Nc1cccc(OCc2cc(=O)n3c4c(sc3n2)CCCC4)c1	x	x	6µM*	x	x	13%
COc1ccc2[nH]c(C(=O)c3ccccc3)cc2c1	x	x	x	x	-2%	x
O=C(O)CCCCCNC(=O)Nc1ccc2c(c1)OCCO2	5%	-1%	9.5µM*	-33%	-7%	x
O=C(NNc1c2ccccc2nc2ccccc12)c1cccc(O)c1	-7%	0%	24µM*	-1%	-7%	-34%
COc1cc(OC)c(C(=O)Nc2cccc3ccccc23)cc1OC	0%	10%	19µM*	1%	x	x
COc1ccc(N(C)C(=O)c2nn(-c3ccc(C)cc3)c(=O)n(C)c2=O)c(OC)c1	x	x	3%	x	x	x
O=C(Nc1cccc(C(F)(F)F)c1)c1cc(CN2CCOCC2)on1	x	x	-6%	x	x	x
O=C1c2ccccc2C(=O)c2c(NC3CCCCC3)ccc(Nc3ccc(S(=O)(=O)O)cc3)c21	x	x	x	x	-17%[7.66 µM]	-19%[9.22 µM]
Cc1ccc(/C=N/NC(=O)c2ccco2)cc1	u	1.8µM*	3.8µM*	1.4µM*	x	x
C/C=C/C=C\C(=O)Nc1cccc(C2=NOC3(C2)C[C@H](C(N)=O)N(C(=O)CC#N)C3)c1 (stereo partly drawn)	4%	9%	u	1%	x	x
COc1ccc(-c2nc3c(c4c2C[C@H](c2ccccc2)OC4)CN(C(=O)Nc2cccc(C#N)c2)CC3)c(C)c1	x	x	x	x	-4%[7.66 µM]	-37%[9.22 µM]
CCOc1c(OC(C)=O)ccc(/C=C/c2ccc3cccc(OC(C)=O)c3n2)c1[N+](=O)[O-]	-3%	u	u	u	-1%	24%
O=C(CCc1nc2ccccc2[nH]c1=O)OCc1ccc(S(=O)(=O)N2CCOCC2)cc1	1%	-2%	2%	3%	-1%	0%
CCc1ccc(Nc2ncnc3nc[nH]c23)cc1	u	2.2µM*	11µM*	2µM*	x	x
